Compound activity: PubChem, several laboratories
A selection: hits, their analogues and other compounds. The true share with any hit is near 4.5%.
tim23-1 inh: growth inhibitors of tim23-1 mutant yeast, primary screen, luminescence, uHTS | S. cerevisiae tim23-1 growth, BacTiter-Glo luminescence, 24 h | AID 463212, 2010 | 330,000 compounds, 1.3% hits | inhibition, % at 20 µM;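 active = growth inhibition of the mutant yeast at or above 50%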;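 also: temperature-sensitive mutant grown at 25 °C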
SKKanGAS inh: S. pyogenes SKKanGAS growth inhibitors in kanamycin, primary screen, streptokinase expression inhibitor project, SKKanGAS strain, BacTiter-Glo luminescence. 6 h. 300,000 compounds, 1.3% hits. inhibition, % at 7.5 µM;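 active = mean replicate score, as percent of positive control median, at least 50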;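 also: strain carries kanamycin resistance gene driven by streptokinase promoter and grows in 40 µg/ml kanamycin; loss of luminescence reflects streptokinase promoter inhibition or plain growth inhibition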
TIM10 inh: growth inhibitors of isogenic TIM10 control yeast, primary screen, counter-screen for tim10-1 yeast inhibitor project, luminescence, uHTS; inhibition, % at 10 µM; S. cerevisiae TIM10 strain growth, BacTiter-Glo luminescence, 24 h; 330,000 compounds, 1.4% hits;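 active = inhibition of 40% or more at the single tested concentration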;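 also: wild-type TIM10 isogenic control strain grown at permissive 25 °C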
tim10-1 inh: growth inhibitors of tim10-1 mutant yeast, primary screen, luminescence, uHTS | S. cerevisiae tim10-1 ts strain growth, BacTiter-Glo, 24 h | inhibition, % at 20 µM | 330,000 compounds, 2.2% hits | AID 463190, 2010;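 active = inhibition of at least 40%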;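 also: mutant grown at 25 °C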
PfHsp90 set2: growth inhibition of PfHsp90-expressing yeast, primary screen, antimalarial PfHsp90 inhibitor project, S. cerevisiae, BacTiter-Glo luminescence, single point, set 2; BacTiter-Glo ATP, 48 h; yeast lacking PDR1 and PDR3 efflux regulators; inhibition, % at 9.4 µM; 310,000 compounds, 0.32% hits;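 active = every replicate shows inhibition above about 80%, whatever the replicate mean, limit read from the data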
NLRP3 yeast inh: NALP3 inflammasome inhibitors in reconstituted yeast, primary screen, luminescence, uHTS | Yeast reconstituted NLRP3/ASC/caspase-1, beta-gal luminescence, 24 h | inhibition, % at 10 µM | 330,000 compounds, 0.39% hits;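 active = inhibition of 50% or more; inactive = inhibition below 50%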
tim10-1 confirm: growth inhibitors of tim10-1 mutant yeast, confirmation, single concentration, luminescence, S. cerevisiae. shares compounds with tim10-1 inh. 7,400 compounds, 56% hits. AID 463213, 2010. inhibition, % at 20 µM. S. cerevisiae tim10-1 ts strain growth, BacTiter-Glo, 24 h;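 active = inhibition of yeast growth at or above a set limit in either of two repeat tests at 20 µM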;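 also: tim10-1 mutant grown at permissive 25 °C to find synthetic lethal compounds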
tim10 confirm: growth inhibitors of wild-type TIM10 yeast, confirmation, counter-screen for tim10-1 synthetic lethality project, single concentration, luminescence, S. cerevisiae | shares compounds with TIM10 inh | S. cerevisiae tim10 strain growth, BacTiter-Glo luminescence, 24 h | inhibition, % at 10 µM | 4,600 compounds, 63% hits | AID 463215, 2010;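 active = inhibition of yeast growth at or above a set limit in either of two replicates at 10 µM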; also: this counterscreen used the strain with wild-type TIM10
tim23-1 confirm: tim23-1 mutant yeast growth inhibitors, confirmation, luminescence, single concentration | inhibition, % at 20 µM | S. cerevisiae tim23-1 growth, BacTiter-Glo luminescence, 24 h | 4,400 compounds, 83% hits | shares compounds with tim23-1 inh;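 active = inhibition above about 39% in either of two replicate wells at 20 µM, limit read from the data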;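 also: temperature-sensitive tim23-1 mutant grown at 25 °C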
Each line names hits and unclear results; the compound was inactive in the other large screens (follow-up assays come after a bar, where shown).

Cc1ccc(C)c(NC(=O)CN(C)C(=O)Cn2c(=O)oc3ccccc32)c1	none
COc1ccccc1NC(=O)Cn1ccn(-c2cccc3ccccc23)c(=O)c1=O	none
CC1CCCN(S(=O)(=O)c2ccc(C(=O)Nc3nnc(C4CC4)o3)cc2)C1 (configuration not stated)	tim23-1 inh 52.7, SKKanGAS inh inconclusive, tim10-1 inh 45.7 (no result: PfHsp90 set2) | tim10-1 confirm inactive | tim23-1 confirm inactive
Cc1ccnc(SCCn2c(N3CC(C)OC(C)C3)nc3c2c(=O)n(C)c(=O)n3C)n1 (configuration not stated)	none
CCCc1cc(C(N)=O)c(NC(=O)c2ccoc2C)s1	tim23-1 inh 65, tim10-1 inh 47 | tim10-1 confirm 34 | tim23-1 confirm 68
COc1ccc(Cl)cc1NC(=O)CN(C)C(=O)CCSc1ccc(C)cc1	none (no result: SKKanGAS inh)
O=C1c2cccc3cc([N+](=O)[O-])cc(c23)C(=O)N1CC1CCCO1 (configuration not stated)	tim23-1 inh 52, tim10-1 inh 41 | tim10-1 confirm inactive | tim23-1 confirm 44
Cc1cc(C)cc(OCC(=O)N(Cc2ccc(N(C)C)cc2)C2CCS(=O)(=O)C2)c1 (configuration not stated)	none
Cn1c(NC2CCCCC2)cc(=O)n(C)c1=O	none
C/C(=N\NC(=O)c1nnn(-c2nonc2N)c1CSc1ccc(C)cc1)c1ccco1	none
CCCN1C(=O)/C(=C2\SC(N3CCCCC3)=NC2=O)c2ccccc21	tim23-1 inh 50, tim10-1 inh 42 | tim10-1 confirm 32 | tim23-1 confirm 48
Cc1csc2nc(O)c(C(=O)NC3CCCCCC3)c(=O)n12	tim23-1 inh 65, tim10-1 inh 41 (no result: PfHsp90 set2) | tim10-1 confirm inactive | tim23-1 confirm 51
COc1ccccc1NC(=O)Nc1nc(CC(=O)Nc2ccc(OC)c(OC)c2)cs1	none (no result: PfHsp90 set2)
CCOC(=O)Cc1c(C)nc2c(C#N)c[nH]n2c1=O	none
Cc1ccc(-c2cc([C@H]3[C@@H]4C=CCC[C@@]4(C)C(=O)N3Cc3ccccc3)ccc2F)cc1	SKKanGAS inh inconclusive
Cc1cc(C)cc(OCCN2CCOCC2)c1	none
COc1ccc(OC)c(-c2cc(C(=O)N3CCN(c4ncccn4)CC3)c3ccccc3n2)c1	none
Cc1cccc(NC(c2ccc(C)s2)c2ccc3ccc(C)nc3c2O)n1 (configuration not stated)	tim23-1 inh 57.2, SKKanGAS inh 76.7, tim10-1 inh 93.1 | tim10-1 confirm 86.4 | tim23-1 confirm 45.0
COc1ccc(OCC(=O)Nc2ccc(N3CCN(C(=O)c4ccccc4)CC3)c(Cl)c2)cc1	TIM10 inh 44, tim10-1 inh 60 | tim10-1 confirm 58 | tim10 confirm 57
CCn1cc(C(=O)N(C)Cc2ccc(OC(F)F)cc2)c(=O)c2ccc(C)nc21	none
Cc1ccc(/C(N)=N/OC(=O)CCCc2ccccc2)cc1	tim23-1 inh 69.6, TIM10 inh 59.5, tim10-1 inh 53.9 | tim10-1 confirm 49.2 | tim10 confirm 63.2 | tim23-1 confirm 66.5
CN(Cc1ccccc1)c1nc(CN2CCOCC2)nc2scc(-c3ccccc3)c12	tim23-1 inh 65, TIM10 inh 55, tim10-1 inh 47 | tim10-1 confirm 42 | tim10 confirm 40 | tim23-1 confirm 61
